From PubChem BioAssay come the findings set out here.

The test system of test [1] is Wnt5a (protein binding on small-molecule microarray). The experiment in a line: Wnt5a binders on small-molecule microarray, primary screen, biophysical, 635/667 nm fluorescence (AID 1142).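 Further: fluorescence read at 667 nm with signal to noise per printed feature.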 The settings on record: 635 nm fluorescence, higher = more signal.
The nature of test [2]: cell viability in Huh7 cells, primary screen, cytotoxicity control for HCV replication inhibitor project, CellTiter-Glo luminescence, basal, 48 h (AID 1143).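 Further: Huh7 hepatoma cells carrying a hepatitis C replication reporter with no stimulus; test concentration not given here.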 The following applies: Huh7 HCV replicon, higher = more signal, called active from +8 up or from −8 down. A general note: In ATP-based viability assays light output follows the ATP content of the culture.
Test [3] can be described thus: P. aeruginosa biofilm formation inhibitors, primary screen, PAO1 strain, BacTiter-Glo luminescence, LB-PBS (AID 1144). The following applies: 12 h, higher = more signal.
A short description of test [4]: CREB reporter modulators without forskolin, primary screen, cell-based, PC12, CRE-LacZ reporter, unstimulated (AID 1145). The settings on record: no forskolin, luminescence, 4.5 h, higher = more signal, called active from +8 up or from −8 down.
A short description of test [5]: CREB reporter modulators under forskolin, primary screen, cell-based, PC12, CRE-LacZ reporter, forskolin-stimulated (AID 1146).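 Further: PC12 cells with 6xCRE LacZ reporter stimulated by forskolin 10 µM; beta-galactosidase reporter signal reflecting CREB driven transcription.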 The following applies: luminescence, 4.5 h, higher = more signal, called active from +8 up or from −8 down.
For test [6], the target named is Streptavidin (Streptomyces avidinii) (UniProt P22629). The test is described as follows: streptavidin binders on small-molecule microarray, primary screen, artefact control for SMM compound annotation, biophysical, 635/667 nm fluorescence (AID 1147).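 Further: signal reflects streptavidin binding to arrayed compounds as a control protein.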 The settings on record: streptavidin binding, higher = more signal.
Sequence of Streptavidin (Streptomyces avidinii) (P22629 whole entry, looked up): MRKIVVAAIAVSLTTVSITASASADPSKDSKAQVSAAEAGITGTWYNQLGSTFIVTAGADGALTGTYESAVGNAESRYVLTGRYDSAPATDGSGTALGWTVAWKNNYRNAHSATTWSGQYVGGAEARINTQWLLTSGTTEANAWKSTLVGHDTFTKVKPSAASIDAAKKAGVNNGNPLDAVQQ
Test [7] can be described thus: small-molecule binders of probe aInhba, primary screen, biochemical, small-molecule microarray, 635/667 nm fluorescence (AID 1148).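 Further: score merges 667nm spot fluorescence with signal-to-noise for antibody binding to printed compounds.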 The settings on record: higher = more signal.
Test [8] deals with Torsin-1A (Homo sapiens) (UniProt O14656). The test is described as follows: torsin A binders from cell lysate, primary screen, small-molecule microarray, wild-type, 635/667 nm (AID 1149). The settings on record: COS7 hTOR1A-WT lysate, 635 nm fluorescence, higher = more signal.
Sequence of Torsin-1A (Homo sapiens) (O14656 whole entry, looked up): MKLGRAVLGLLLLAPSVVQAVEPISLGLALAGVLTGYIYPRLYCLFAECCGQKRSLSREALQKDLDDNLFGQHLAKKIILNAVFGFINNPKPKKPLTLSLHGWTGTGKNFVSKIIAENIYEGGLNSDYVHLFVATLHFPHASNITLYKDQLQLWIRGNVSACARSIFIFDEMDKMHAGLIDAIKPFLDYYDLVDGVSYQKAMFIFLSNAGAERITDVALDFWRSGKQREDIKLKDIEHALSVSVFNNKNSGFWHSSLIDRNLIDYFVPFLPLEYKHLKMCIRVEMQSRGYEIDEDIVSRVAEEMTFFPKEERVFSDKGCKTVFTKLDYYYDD
The target is the same in test [9]. The test is described as follows: small-molecule binders of mutant TOR1A in lysate, primary screen, cell lysate, small-molecule microarray, COS7 lysate, 635/667 nm fluorescence (AID 1150).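 Further: score pools 667 nm emission and signal to noise measuring lysate protein binding.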 The following applies: COS7 hTOR1A mutant lysate, 635 nm fluorescence, higher = more signal.
Test [10] relates to Sonic hedgehog protein (Shh). The test is described as follows: small-molecule binders of Shh protein, primary screen, biochemical, small-molecule microarray, 635/667 nm fluorescence (AID 1151).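 Further: Shh protein binding to compounds spotted on small-molecule microarray slides; score combines spot fluorescence intensity with signal-to-noise across triplicate slides.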 The settings on record: small-molecule microarray binding, 635 nm fluorescence; higher = more signal.
Test [11] in a line: E. coli DRC41 culture turbidity changes, primary screen, E. coli filamentation inducer project, strain DRC41, OD650, 48 h (AID 1152).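 Further: E. coli MC1000 strain DRC41 lacking acrAB efflux pump and sulA.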 The settings on record: E. coli DRC41 (acrAB sulA), higher = more signal, called active from +8 up or from −8 down.
Test [12] can be described thus: small-molecule binders of probe aLefty1, primary screen, biochemical, small-molecule microarray, 635/667 nm fluorescence (AID 1153).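 Further: score merges spot fluorescence with signal-to-noise ratio from the scanned slide images.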 The following applies: higher = more signal.
Test [13] can be described thus: PSAC antagonists in infected red cells, primary screen, cell-based, P. falciparum Indochina, OD700, 1 h (AID 1154). The settings on record: P. falciparum Indochina infected RBC osmotic lysis, higher = more signal, called active from +8 up or from −8 down.
Test [14] in a line: PSAC antagonists in infected red cells, primary screen, cell-based, P. falciparum Indochina, OD700, 2 h (AID 1155).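 Further: lysis reports solute entry through the parasite surface anion channel PSAC; channel blockers reduce lysis of infected cells.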 The following applies: P. falciparum Indochina infected erythrocytes, osmotic lysis OD700; higher = more signal, called active from +8 up or from −8 down.
Test [15] in a line: osmotic lysis modulators in infected erythrocytes, primary screen, PSAC antagonist project, cell-based, P. falciparum Indochina, OD700, 3 h (AID 1156). The following applies: higher = more signal, called active from +8 up or from −8 down.
Test [16] in a line: PSAC antagonists in infected red cells, primary screen, cell-based, P. falciparum Indochina, OD700, 18 h (AID 1157). The settings on record: P. falciparum Indochina infected erythrocytes, osmotic lysis OD700, 18 h; higher = more signal, called active from +8 up or from −8 down.
Test [17] can be described thus: modulators of S6 phosphorylation in cells, primary screen, cell-based, A549, cytoblot, luminescence, serum-stimulated (AID 1158).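 Further: serum-stimulated A549 lung adenocarcinoma cells; signal is phosphorylated S6 detected by cytoblot immunostaining with HRP secondary.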 The settings on record: A549 phospho-S6 cytoblot, 5 h, higher = more signal.
In test [18] the target is NADPH oxidase 2 (Homo sapiens) (UniProt P04839). The experiment in a line: NOX2-dependent H2O2 signal modulators, primary screen, NOX inhibitor project, cell-based, HEK293-NOX2, PMA-stimulated, Amplex Red fluorescence (AID 1159). Further: test concentration not given here. The settings on record: 45 min, higher = more signal, called active from +8 up or from −8 down.
Sequence of NADPH oxidase 2 (Homo sapiens) (P04839 whole entry, looked up): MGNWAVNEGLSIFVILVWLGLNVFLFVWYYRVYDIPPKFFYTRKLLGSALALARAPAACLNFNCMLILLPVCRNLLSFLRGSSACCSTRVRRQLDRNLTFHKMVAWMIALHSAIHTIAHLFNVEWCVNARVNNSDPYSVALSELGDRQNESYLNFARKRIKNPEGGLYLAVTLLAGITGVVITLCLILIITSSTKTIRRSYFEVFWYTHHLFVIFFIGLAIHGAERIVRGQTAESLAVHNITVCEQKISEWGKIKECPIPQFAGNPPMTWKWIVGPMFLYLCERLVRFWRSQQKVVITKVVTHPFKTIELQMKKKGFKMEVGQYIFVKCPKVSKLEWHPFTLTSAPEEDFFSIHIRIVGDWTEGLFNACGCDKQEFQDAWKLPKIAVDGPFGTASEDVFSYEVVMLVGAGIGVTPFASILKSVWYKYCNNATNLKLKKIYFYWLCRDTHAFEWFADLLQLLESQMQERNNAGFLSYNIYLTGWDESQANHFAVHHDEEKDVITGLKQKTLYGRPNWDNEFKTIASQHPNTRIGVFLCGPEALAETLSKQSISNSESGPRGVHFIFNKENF
The target in test [19] is NADPH oxidase 4 (Homo sapiens) (UniProt Q9NPH5). The experiment in a line: NOX4-dependent H2O2 signal modulators, primary screen, NOX inhibitor project, cell-based, HEK293-NOX4, tetracycline-induced, Amplex Red fluorescence (AID 1160). The following applies: 45 min, higher = more signal, called active from +8 up or from −8 down.
Sequence of NADPH oxidase 4 (Homo sapiens) (Q9NPH5 whole entry, looked up): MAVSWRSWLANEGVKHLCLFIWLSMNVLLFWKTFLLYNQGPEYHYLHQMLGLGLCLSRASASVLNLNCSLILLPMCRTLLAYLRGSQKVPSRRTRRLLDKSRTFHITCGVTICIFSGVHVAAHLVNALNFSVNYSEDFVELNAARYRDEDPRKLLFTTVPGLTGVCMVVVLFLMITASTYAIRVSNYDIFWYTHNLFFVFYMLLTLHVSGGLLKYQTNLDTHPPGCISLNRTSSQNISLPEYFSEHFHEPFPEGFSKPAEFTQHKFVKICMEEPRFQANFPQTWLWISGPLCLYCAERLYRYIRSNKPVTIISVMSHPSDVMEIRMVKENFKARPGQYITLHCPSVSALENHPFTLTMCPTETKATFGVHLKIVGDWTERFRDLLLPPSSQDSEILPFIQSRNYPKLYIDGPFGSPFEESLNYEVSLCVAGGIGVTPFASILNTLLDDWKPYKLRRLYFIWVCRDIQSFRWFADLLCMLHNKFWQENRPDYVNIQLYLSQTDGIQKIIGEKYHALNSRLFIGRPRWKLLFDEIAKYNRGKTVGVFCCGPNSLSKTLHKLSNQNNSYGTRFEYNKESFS
Test [20] has as its target NADPH oxidase 5 (Homo sapiens) (UniProt Q96PH1). The experiment in a line: NOX5-dependent H2O2 signal modulators, primary screen, NOX inhibitor project, cell-based, HEK293-NOX5, Amplex Red fluorescence (AID 1161). The following applies: HEK293-NOX5, ionomycin, 45 min, higher = more signal.

The source made the active and inactive calls. Unless noted, how the calls were made is not given here.

Sequence of NADPH oxidase 5 (Homo sapiens) (Q96PH1 whole entry, looked up): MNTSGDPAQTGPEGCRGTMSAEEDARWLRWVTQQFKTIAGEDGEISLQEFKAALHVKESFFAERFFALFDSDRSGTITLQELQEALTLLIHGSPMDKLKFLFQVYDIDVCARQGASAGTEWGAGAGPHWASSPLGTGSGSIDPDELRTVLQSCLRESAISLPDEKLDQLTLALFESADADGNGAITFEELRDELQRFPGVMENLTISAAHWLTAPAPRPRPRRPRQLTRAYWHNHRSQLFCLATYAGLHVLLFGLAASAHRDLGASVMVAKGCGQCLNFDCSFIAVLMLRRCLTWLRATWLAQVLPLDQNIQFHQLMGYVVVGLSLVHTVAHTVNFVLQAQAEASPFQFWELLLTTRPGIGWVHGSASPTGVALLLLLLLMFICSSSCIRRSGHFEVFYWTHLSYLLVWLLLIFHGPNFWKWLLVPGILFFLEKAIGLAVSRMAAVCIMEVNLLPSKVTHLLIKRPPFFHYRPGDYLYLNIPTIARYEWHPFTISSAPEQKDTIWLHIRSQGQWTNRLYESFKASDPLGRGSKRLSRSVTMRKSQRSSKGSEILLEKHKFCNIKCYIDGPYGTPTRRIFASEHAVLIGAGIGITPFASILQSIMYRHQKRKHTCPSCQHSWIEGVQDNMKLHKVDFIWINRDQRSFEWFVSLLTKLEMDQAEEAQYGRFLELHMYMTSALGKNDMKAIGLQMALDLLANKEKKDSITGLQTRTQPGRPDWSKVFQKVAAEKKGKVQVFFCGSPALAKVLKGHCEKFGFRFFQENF

Take `CCC(CC)C(O)C1C=CC2C(=O)N(c3ccccc3)C(=O)C2N1Nc1ccc(C(C)C)cc1` (stereo not given): the composite z-score in test [1] is 0.578; in [6] it was 0.792; in [7], -0.0021; with Torsin-1A (Homo sapiens) [8], 0.393; in the test with Torsin-1A (Homo sapiens) [9], 0.41; in test [10] it was -0.0854. The composite z-score in test [12] amounted to 0.501. Also, the z-score was -0.382 (inactive) in [2]; -0.0181 (inactive) in [3]; -0.136 (inactive) in [4]; -0.156 (inactive) in test [5]; -0.636 (inactive) in test [11]; 1.46 (inactive) in test [13]. In addition, the z-score is 1.19 (inactive) in test [14]; 0.741 (inactive) in test [15]; 0.801 (inactive) in test [16]; -0.463 in [17]; -0.743 (inactive) in [18]; -4.43 (inactive) in test [19]. Besides, the z-score in [20] was -3.75.
With `NC(=O)NCC#Cc1ccc2c(c1)[C@]1(C(=O)N2)[C@H](C(=O)NC[C@H](O)c2ccccc2)[C@H]2C(=O)O[C@H](c3ccccc3)[C@H](c3ccccc3)N2[C@@H]1c1ccc(OCCO)cc1`, the composite z-score in test [1] was 0.496; in [6], 0.661; in test [7], 0.185; in the test with Torsin-1A (Homo sapiens) [8] it was -0.0075; with Torsin-1A (Homo sapiens) [9], -0.002; in test [10], 0.728. Moreover, in test [12], the composite z-score was 0.157. Moreover, the z-score is 0.546 (inactive) in [2]; -0.223 (inactive) in [3]; -0.698 (inactive) in [4]; -0.535 (inactive) in test [5]; 0.851 (inactive) in test [11]; 4.47 (inactive) in [13]. Besides, the z-score in [14] was 1.72 (inactive); in test [15] it was 1.55 (inactive); in [16] it was 0.49 (inactive); in test [17], 0.0785; in test [18], 1.59 (inactive); in test [19] it was 0.849 (inactive). For the same compound, the z-score in test [20] turned out to be 0.737.
`CCC[C@@H]1C[C@@]1(CCC)[C@@H](NC(=O)OCc1ccccc1)c1ccc(-c2ccccc2)cc1`: the composite z-score was -0.189 in test [1]; -0.504 in test [6]; -0.12 in test [7]; -0.301 in the test with Torsin-1A (Homo sapiens) [8]; -0.928 with Torsin-1A (Homo sapiens) [9]; -0.895 in [10]. The composite z-score in test [12] worked out at 0.545. Also, the z-score was -1.28 (inactive) in test [2]; -0.0658 (inactive) in test [3]; -0.375 (inactive) in test [4]; 0.785 (inactive) in test [5]; -1.07 (inactive) in test [11]; 3.2 (inactive) in test [13]. Moreover, the z-score in test [14] is 0.81 (inactive); in test [15] it was -0.221 (inactive); in [16], 0.224 (inactive); in test [17], 0.542; in test [18], -0.648 (inactive); in test [19], -1.45 (inactive). Further, the z-score in test [20] worked out at 0.0161.
Turning to `C=C(/C(=C/C[C@H](OC(C)=O)c1ccccc1OCCO)c1cc(C(=O)OC)ccc1OC)C(C)C`, the composite z-score in test [1] was 0.608; in test [6] it was -1.06; in test [7], 0.0906; with Torsin-1A (Homo sapiens) [8], 0.356; in the test with Torsin-1A (Homo sapiens) [9], 1.53; in [10] it was 1.4. The composite z-score in test [12] is -0.157. Further, the z-score is -3.44 (inactive) in test [2]; 0.48 (inactive) in [3]; 13.6 (active) in test [4]; -0.556 (inactive) in [5]; 0.483 (inactive) in test [11]; 5.75 (inactive) in test [13]. Moreover, the z-score in test [14] is 0.195 (inactive); in [15] it was 1.85 (inactive); in test [16], -1.19 (inactive); in [17], 1.09; in test [18], 0.137 (inactive); in test [19], 0.264 (inactive). Also, the z-score in test [20] is -2.12.
As to `COc1ccc([Si](C)(C)[C@H]2[C@H](CCO)O[C@@]3(C(=O)N(Cc4cccc(N5C(=O)COc6ccccc65)c4)c4ccccc43)[C@@H]2C)cc1`, the composite z-score is -0.285 in [1]; 0.174 in test [6]; -0.128 in test [7]; -0.451 with Torsin-1A (Homo sapiens) [8]; -0.298 with Torsin-1A (Homo sapiens) [9]; 0.419 in test [10]. In addition, the composite z-score in test [12] worked out at 0.122. The z-score in test [2] is -6.25 (inactive); in test [3], -1.83 (inactive); in [4], 2.41 (inactive); in test [5] it was -1.52 (inactive); in [11], 1.76 (inactive); in test [13] it was 2.15 (inactive). The z-score is 3.18 (inactive) in [14]; 1.7 (inactive) in test [15]; 1.77 (inactive) in test [16]; 0.805 in [17]; -1.26 (inactive) in test [18]; 1.1 (inactive) in test [19]. For the same compound, in [20], the z-score is 1.09.
